Results on 38 molecules are retold here after PubChem BioAssay (NCI).

About 83,000 compounds went through this panel and 20% of them were active in at least one assay; those are over-represented in the sample as a whole.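 Growth was measured after 48 h exposure to one concentration of compound in 96-well plates. Values under 10 count as active.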 Active and inactive are the calls of the source.

In the first assay the test system is OVCAR-5 ovarian. The experiment in a line: NCI-60 one-dose screen, 48 h (100 = growth as untreated, 0 = no growth, -100 = all killed). The settings on record: 10 µM unless noted.
As to `Cc1ccc(N(CC(=O)Nc2ccc(S(=O)(=O)NC3CCN(C)CC3)cc2)S(=O)(=O)c2ccc(Cl)cc2)cc1`, the growth is 91.6% (inactive). Still for that read-out and setting: the value for `N#CC1=C(N)Oc2ccc3ccccc3c2C1c1ccccc1` (stereo not drawn) was 55.8% (inactive); that for `COc1ccc(C(=O)/C=C/c2cc(-c3cc(OC)c(OC)c(OC)c3)n[nH]2)cc1OC` was 32.9% (inactive); that for `Cn1c(/C(C#N)=C/c2ccc3ccccc3c2)cc2ccccc21` was 34.4% (inactive).

Take `CCN(CC)c1ccc(/C=C/c2cc(C)c3ccccc3n2)cc1`: the growth was 92.4% (inactive).

Another assay concerns OVCAR-4 ovarian. The description is as above. The settings on record: 10 µM unless noted.
As for `COc1cccc(-c2nn(-c3ccccc3)cc2-c2ccnc(NCCCN)c2)c1`, the growth was 63.8% (inactive). The same measure, in the same setting: the value for `Cn1cnc2c1c(=O)n(CCC(=O)Nc1ccc(F)cc1)c(=O)n2C` was 109% (inactive). As for `C=C(C)[C@@H]1CC[C@]2(C=O)CC[C@]3(C)[C@H](CC[C@@H]4[C@@]5(C)C/C(=C/c6cccnc6)C(=O)C(C)(C)[C@@H]5CC[C@]43C)[C@@H]12`, the growth was 64.6% (inactive).

As to `CN(C)c1cccc2[nH]c(-c3[nH]ncc3Nc3ccnc(N)n3)nc12`, the growth is -11.7% (active). Consider `O=Cc1nc2ccccc2[nH]1`, for which the growth was 110% (inactive). Regarding `COc1cc2nc(Cl)nc(Nc3cccc(C(=O)/C=C/c4ccc(Br)cc4)c3)c2cc1OC`, the growth was 93% (inactive). Same read-out and setting: the value for `CC[C@H](CC[C@@H](C)[C@H]1CC[C@H]2[C@@H]3/C(=C/c4cccnc4)C(=O)C4=CC(=O)CC[C@]4(C)[C@H]3CC[C@]12C)C(C)C` was 100% (inactive); that for `C=C(C)[C@@H]1CC[C@]2(c3nnc(-c4ccncc4)o3)CC[C@]3(C)[C@H](CC[C@@H]4[C@@]5(C)CCC(=O)NC(C)(C)[C@@H]5CC[C@]43C)[C@@H]12` was 89.5% (inactive); that for `COc1cc(NC(C)CN(CC(C)C)C(C)C)c2ncccc2c1` (stereo not drawn) was 40.2% (inactive). Still for that read-out and setting: as for `Nc1c2c(nc3ccc(Cl)cc13)CC(c1ccccc1)CC2=O` (stereo not drawn), the figure is 89.2% (inactive); as for `COC(=O)[C@]12CC[C@@H](C)[C@H](C)[C@@H]1C1=CC[C@@H]3[C@@]4(C)C[C@@H](O)[C@H](O)[C@@](C)(CO)C4=CC[C@@]3(C)[C@]1(C)CC2`, -55.5% (active). The same measure, in the same setting: as for `CCC1C(=O)COC1=O` (stereo not drawn), the figure is 105% (inactive); as for `C=C(C)[C@@H]1CC[C@]2(C)[C@H](CC=C3[C@@H]4CC(C)(C)CC[C@]4(C(=O)OC)CC[C@]32C)[C@@]1(C)CC/C(N)=N/O`, 36.4% (inactive); as for `O=C(/C=C/c1cccc2ccccc12)Nc1ncc(Cc2ccccc2)s1`, 6.74% (active). Turning to `N#Cc1c(-c2ccc(O)cc2)c2c(N)nn(-c3ccccc3)c2[nH]c1=O`, the growth is 113% (inactive).

Take `COc1ccc(-c2c(-c3nc4ccc(N5CCOCC5)cc4[nH]3)[nH]c(C)c2C(C)=O)cc1`: the growth was 45.1% (inactive). As to `c1ccc(-c2nc(Nc3ccc(-c4nc5ccccc5[nH]4)cc3)nc(N3CCOCC3)n2)cc1`, the growth is -47.2% (active). Still for that read-out and setting: as for `Cc1cc2nc3c4cc(Cl)ccc4n(CCN(C)C)c3nc2cc1C`, the figure is 27.1% (inactive); as for `Cc1cc(N2CCOCC2)nc(N(CCCNc2ccnc3cc(Cl)ccc23)Cc2ccco2)n1`, 50.4% (inactive); as for `Cc1cc(N(CCNc2ccnc3cc(Cl)ccc23)Cc2ccco2)nc(Cl)n1`, -59.7% (active). The same measure, in the same setting: the value for `COc1ccc(/C=C/C(=O)NCCO)cc1` was 103% (inactive); that for `O=C1NC(c2ccc(Cl)c(Cl)c2)=C/C1=C\c1ccccc1` was -36.6% (active). Still for that read-out and setting: the value for `N#C/C(=C\c1ccc(-c2ccccc2)o1)c1nc(-c2ccco2)cs1` was 11% (inactive); that for `C=C1C(=O)O[C@H]2[C@H]1CC/C(COC(=O)NCc1c[nH]c3ccccc13)=C\CC[C@@]1(C)O[C@@H]21` was 58.1% (inactive). For the molecule `Cn1cc(-c2csc(-c3cn(CCN)c4ccccc34)n2)c2cccnc21`, the growth was 51.8% (inactive). On to `C=C(C)[C@@H]1CC[C@]2(C)[C@H](CC[C@@H]3[C@H]4[C@H]5OC[C@@]4(CCC5(C)C)CC[C@]32C)[C@@]1(C)CCCN`, for which the growth was 70.2% (inactive). Same read-out and setting: the value for `CC[C@]12C=CCN3CC[C@@]4(c5cc([C@H]6CCC(=O)N6)c(OC)cc5N(C)[C@H]4[C@@](O)(C(=O)OC)[C@@H]1OC(C)=O)[C@@H]32` was 104% [2.5 µM] (inactive); that for `COc1cc2c(cc1-c1c(C)noc1C)ncc1nc(C3CCCCC3)n([C@@H](C)COC(F)F)c12` was 41.8% (inactive); that for `COc1ccc(/C=C(\C#N)c2cc3ccccc3n2S(C)(=O)=O)cc1` was 93.4% (inactive).

As for `CCc1cccc(CC)c1NC(=O)c1sc2nc3c(cc2c1N)CCCC3`, the growth was 78.2% (inactive). The same measure, in the same setting: as for `O=C1CCC/C=C\C[C@H]2C=C(Cl)C(=O)/C2=C/C[C@H](CCCCC(F)(F)F)OC(=O)CCC/C=C\C[C@H]2C=C(Cl)C(=O)/C2=C/C[C@H](CCCCC(F)(F)F)O1`, the figure is 19.7% [7.5 µM] (inactive); as for `COc1cc(-c2cc3ncccc3c3nc(N)c4cccnc4c23)cc(OC)c1OC`, 54.3% (inactive). Still for that read-out and setting: as for `COC(=O)[C@]12CC[C@@H](C)[C@H](C)[C@@H]1C1=CC[C@@H]3[C@@]4(C)C[C@@H](OC(C)=O)[C@H](O)[C@@](C)(CO)[C@@H]4[C@H](O)C[C@@]3(C)[C@]1(C)CC2`, the figure is -79.6% (active); as for `Cc1ccc(N(CC(=O)Nc2ccc(S(=O)(=O)NC3CCN(C)CC3)cc2)S(=O)(=O)c2ccc(Cl)cc2)cc1`, 87.8% (inactive); as for `N#CC1=C(N)Oc2ccc3ccccc3c2C1c1ccccc1` (stereo not drawn), 73.6% (inactive).

`COc1ccc(C(=O)/C=C/c2cc(-c3cc(OC)c(OC)c(OC)c3)n[nH]2)cc1OC`: the growth was 13.3% (inactive). In the case of `Cn1c(/C(C#N)=C/c2ccc3ccccc3c2)cc2ccccc21`, the growth was 56.5% (inactive).

As to `CCN(CC)c1ccc(/C=C/c2cc(C)c3ccccc3n2)cc1`, the growth is 82.8% (inactive).
